# Whole data set: some 1,800 sequences, median “median log2 fold change of GCK-ALFA target abundance (FLAG IP / Myc IP barcode read proportion)” near 0.14, cut for the lowest 2% near -0.84. This excerpt belongs to a sample that is enriched for the lowest values.
# T1: TRAF2, Q12933
# T1 chain: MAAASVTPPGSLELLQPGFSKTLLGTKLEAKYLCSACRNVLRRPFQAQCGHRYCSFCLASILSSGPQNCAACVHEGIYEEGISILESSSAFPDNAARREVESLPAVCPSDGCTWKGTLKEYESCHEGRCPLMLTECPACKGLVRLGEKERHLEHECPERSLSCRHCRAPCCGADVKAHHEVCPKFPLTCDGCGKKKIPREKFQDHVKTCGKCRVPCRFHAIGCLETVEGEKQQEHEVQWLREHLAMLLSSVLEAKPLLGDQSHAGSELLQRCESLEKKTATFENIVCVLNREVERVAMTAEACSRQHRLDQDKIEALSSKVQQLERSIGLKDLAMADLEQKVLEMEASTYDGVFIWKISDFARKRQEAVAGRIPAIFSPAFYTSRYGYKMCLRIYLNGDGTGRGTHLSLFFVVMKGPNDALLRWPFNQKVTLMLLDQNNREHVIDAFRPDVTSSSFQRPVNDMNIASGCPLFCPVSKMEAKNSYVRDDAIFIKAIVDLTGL
# B1: traf2_out_13_95_1152 (protein)
# chain: SKELAEKINQIADDMLDQVEAKLQALLEKMKAAGKGVEEVQKALDLARYRSVNEAIALLEELSKKYPEFKELFDATIKEIKAIIREAGRKVAELIKEEEA
# B2: traf2_out_11_131_656 (protein)
# chain: MDAVAMAESAAERVDERLEIAKTLSPEERLRLARQSLDSLEALAEYLKEHVKEMSKEDVEKAAKILRESAEKILEFSPEVEEEAKEVEEAIKKLLEAAKA
# B3: traf2_out_20_38_2032 (protein)
# chain: SEEEEEERRLEEAIEVANEAYDRYTARFEEWQAAGKTVEEIAEETKKEVKELLEKAGLEEEAKILIEDIDLALSSPDAVRLLVRILARAEALVWQKEKEK
# B4: traf2_out_19_16_1989 (protein)
# chain: SKEEAEKLKKEMNKYLDEALELAKEAVENLDELSREELMDKLVEISELMRKAKELLQKYLELNKDDEEERKKVTEEFDKKYDEIMKLMTIIVKKIEELLK
# B5: traf2_out_11_155_670 (protein)
# chain: SEKQKLNNELVNELTEIADELKEKVEKILKEAAAAHPEHAEELAAVIASGKTLSGRSFARLAAQKFRELGLEEEAKKVEELLEEAQKKMNEVVKKYEEKL
# B6: traf2_out_3_89_2310 (protein)
# chain: GAERERTIEEMRREMERYIRGFRKSAERVAKEMLEDGMSLETLRGVLEAAKSALLEVLRERMRERGLSEEEIEELLEEAGRELDKVVEEVVAEAEERRKA
# B7: traf2_out_17_162_1600 (protein)
# chain: SELEKFKEKIEKELEELEKERKELEKKLKEIDSLSKEELTDLLVEASEKRRKALELLEKLEENKEKLDKEFYEKYKKRAEEIAEEFQRIANEIMKKLEEK
# B8: traf2_out_20_38_2010 (protein)
# chain: SEEEKEKEKLEKLVEVANEAYDKYSAEFEKWKAEGKTVEEIAEEVKKRVKEKLSAAGLEEEAKILIEDIDLALSSPNAWRLLVRTLARADALVKQKELNK
# Molecular target: T1, TRAF2, Q12933
# Assay: median log2 fold change of GCK-ALFA target abundance (FLAG IP / Myc IP barcode read proportion) (log2 ratio); each designed protein is fused to an ALFA-tag nanobody in HEK293 cells to bring the named protein to FLAG-tagged glucokinase (GCK); Myc marks an untargeted standard; higher = target protein stabilised (more abundant)
# Conditions: target protein: 3xFLAG-MCP-GCK-ALFA reporter; HEK293 landing pad (RPLP)
# Method in brief: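 Binders fused to an ALFA nanobody were recombined as a library into HEK293 landing-pad cells, which were induced with 2 μg mL^−1 doxycycline and then transfected to express a FLAG-tagged target and a Myc-tagged standard. After 48 h, circular RNA barcodes recovered by anti-FLAG and anti-Myc immunoprecipitation of lysates were reverse transcribed, amplified and sequenced. Each binder's target abundance is the median log2 ratio of FLAG to Myc barcode read proportions, from barcodes present at ≥10^−7 in both replicates, binders carrying ≥3 barcodes per replicate, a 10^−6 pseudocount and pooled replicates.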
row,Binder,median log2 fold change
1,B1,-0.574
2,B2,0.344
3,B3,-1.23
4,B4,0.137
5,B5,0.263
6,B6,-1.13
7,B7,0.0488
8,B8,-1.49
